# Data published in PubChem BioAssay AID1347426 (Functional Genomics Laboratory (NCATS/FGL), 2020).
# Out of some 31,000 sequences screened, about 1,400 (4.5%) were called active.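 The calls were made as follows: active = median seed-adjusted z-score above 1 or below -1; inactive = the rest.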 Many of the other results were omitted from the sample, so actives are more common in it than they were.
# Assay: Novel Modifiers of Survival Motor Neuron (SMN) Protein: Gene Identification via Genome-wide siRNA Screen;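 also: luminescence tracks full-length SMN protein made from the SMN2 reporter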
# Conditions: HEK293T SMN2-luciferase reporter, siRNA knockdown, 72 h; actives lie on both sides
# How it was run: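 Steps: spot 1 pmol siRNA, add Lipofectamine RNAiMax in serum-free DMEM, seed HEK293T SMN2–luciferase reporter cells; incubate 72 h at 37 °C; add ONE-Glo; normalize luminescence to control siRNA, log10, MAD. Candidates: |MAD| > 1.0.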
row,Sequence,median seed-adjusted z-score
1,CCUUUACUUUCUAUAGAAATT against ZNF573,-0.169 (inactive)
2,UGCUCUCUGUUGCAUUGAATT against IAPP,-0.157 (inactive)
3,GGAAUGCUAAGUUCCGAGATT against ARFGAP1,0.123 (inactive)
4,AGUUCUACAUGCCGGAUGATT against GGTLC1,-0.298 (inactive)
5,GGACGGUCGUGAUGGAUAATT against SAFB2,0.0394 (inactive)
6,GCUUGAAGAGUUUGGCUGGTT against DUSP15,0 (inactive)
7,CCGUCAUGCACUUACCUUUTT against ADCY9,0.269 (inactive)
8,AGAUCAAGCUCCUCAACAATT against KRT4,0.336 (inactive)
9,CCGUUGUUGUAAGAAGAAATT against MICA,-0.0635 (inactive)
10,GGGAAAAGCUUGACGAUUATT against RNF139,0.175 (inactive)
11,AGUAAUAGUUCAAACCUUUTT against ZNF664,1.08 (active)
12,CAUGAACCCAGUGAAGAUATT against IRF6,-1.79 (active)
13,GGAAUACUCAGAUCGGGAATT against MAP3K3,-0.182 (inactive)
14,GCUCUUAUGCGACAGUUUATT against PFTK2,-1.16 (active)
15,GGAGCUUUGUCAAGAAGAUTT against FKBPL,-1.11 (active)
16,GGGAAGAUCCUGUACAUCUTT against PER2,-0.113 (inactive)
17,CCUCAGGGAAGUACCCAAATT against RNASE8,0.00771 (inactive)
18,GACUGAUCCCUCUACUUCATT against SNTG1,0.167 (inactive)
19,CACUACUAAAAACCUAAAATT against EFHD2,0.874 (inactive)
20,AGGGAACAAGUUUACCAAATT against GTF2IRD1,-0.282 (inactive)
21,GGCUUUUAGCCUGAAGAAATT against PRDM5,-0.463 (inactive)
22,GAAUGUGACAAUACAUUUATT against ZNF431,0.00537 (inactive)

row,Sequence,median seed-adjusted z-score
1,CAACAAAAGUUUCAUGCUATT against STK35,0.519 (inactive)
2,AGACUUUAAGGAGAAAACATT against YAF2,0 (inactive)
3,CGACCGUGGUGACAUGAUUTT against LRP3,-1.05 (active)
4,GGGCUGCAAGUGGAAUUCATT against NR1H3,0.426 (inactive)
5,CAUCCUGCAGAGUAUCUAATT against EPHA5,-0.00876 (inactive)
6,CGAGCUACACUGUCCACUUTT against CSGLCA-T,0.146 (inactive)
7,CCCAGUUCCUGCUAUCUCATT against POU2F3,-1.53 (active)
8,ACAGAUCCAUUUUUAGGGATT against PKIG,0.0916 (inactive)
9,CCGCGCAGUUCAUCUCAAATT against SNX15,-0.152 (inactive)
10,GGAUCUACUCGGCACUCUATT against ZBTB20,-0.521 (inactive)
11,GUAUGGUCGGUUUACAAUATT against YES1,-0.508 (inactive)
12,CCGACUACUCCAACGAGAATT against MASP2,-0.137 (inactive)
13,CAUGUACUAUUUUCAGUAUTT against SETD8,-1.52 (active)
14,CGAAUGUCACCAUAUAUAATT against IL1RL1,-0.286 (inactive)
15,CACUGAGAAUGCAUCCAAATT against CYP4B1,-0.663 (inactive)
16,GAAUGUUCAAGAUCGAUUUTT against RANBP2,1.53 (active)
17,GGAUCUUCGUGAAGUAUUUTT against TRA2A,-0.187 (inactive)
18,GGAAUGAUACCAUACCGAATT against NUP93,1.01 (active)
19,ACAUGUUCCUCACCUUAAATT against SLC6A1,-0.122 (inactive)
20,CGGUCAAUGUUCUAAAGAUTT against CACNG5,-0.41 (inactive)
21,CAGCAUACUUUAUCGCCUUTT against DICER1,0.101 (inactive)
22,GGAAUAUAAUAAGCGAAGATT against TAOK1,-0.0533 (inactive)

row,Sequence,median seed-adjusted z-score
1,CCCUUAAUCUACAAUAUCATT against PHTF1,0.0129 (inactive)
2,CCACUGUCCUGUUUGAGAUTT against FKBP6,-1.12 (active)
3,GGACUAUAAAUCCAGCUUUTT against TOMM34,-0.503 (inactive)
4,AGUAUGUGCUGAUCCGAGUTT against PHPT1,1.27 (active)
5,GCCCUACAUGGUAAAUUCATT against GTDC1,0.2 (inactive)
6,GGCCUAUGCAAAAAGAGGATT against BAD,0 (inactive)
7,GAGCAAUGCUGACUAUCAATT against CNOT7,0.716 (inactive)
8,GCUUCGUGCUAGAUAAAGATT against NOP14,-0.344 (inactive)
9,CAACCAAUAUAGAACUUCATT against RBBP5,0.169 (inactive)
10,GAGGGACCAUAGUAGAUCATT against CPSF6,-2.38 (active)
11,CGAGUGGACCUACGAGGAATT against ARID3C,-1.32 (active)
12,GACCGACUCAGAUAUCAUUTT against SNRPA,-2.09 (active)
13,CCGUAAACAUAUGACUAAATT against ZBTB11,-0.105 (inactive)
14,UGCACAUCAAGUAUCCUAATT against SLC30A10,0.523 (inactive)
15,CCAUCUCCUCUGAAACGUATT against RREB1,-0.414 (inactive)
16,GGGACUAUUCCAAAACCCATT against FLAD1,0.367 (inactive)
17,GUAGCUCAUUUGUAAGGAATT against ZNF578,-0.808 (inactive)
18,AGACAAAGAUUGAUAAACATT against SLC24A3,0.0177 (inactive)
19,AGCUCCCUGCCUUUAAUAATT against CHPF,0.248 (inactive)
20,CAGUAUACCAUCUAACAGATT against CNTN1,-0.796 (inactive)
21,GAGAUAUACGAGGAGAUUATT against TIGD1,0.224 (inactive)
22,GGUGAUGACUGCUUGAUGATT against PSKH1,-2.03 (active)

row,Sequence,median seed-adjusted z-score
1,CAUCCAGCCCUUAUACAAATT against RBM24,0.0471 (inactive)
2,CGACUACUACUACCCUGAUTT against CCR8,-0.206 (inactive)
3,GGAAAAAUAUCCAGCAAAATT against UBE2E2,-1.77 (active)
4,CCUCGACUAUUUUAAGACATT against UBA1,1.34 (active)
5,CUACUAUCCUGGUUCUGGATT against PROS1,0.436 (inactive)
6,GAAACCAAGUCAUAUGAAATT against CRTAP,0.581 (inactive)
7,CAAGAUCUAUGAUAAGGAUTT against GUCA1B,0 (inactive)
8,GGUCUGUUCUUCUUACAGATT against PRKCB1,0.0463 (inactive)
9,GCUAGAACGGGAACGAAGATT against NEK10,-0.0464 (inactive)
10,GAUUCUACUGUCUUACUAATT against HIATL1,0.327 (inactive)
11,GGACUGAUUGGACUCCCAUTT against TNFRSF11A,-0.0833 (inactive)
12,GCAACAUAUGGGAAUUAGATT against MEIS1,0 (inactive)
13,AAAUGGAUGAGUUGCAAUUTT against PITX1,0 (inactive)
14,AGCUAGGCCUGGAUAUCGATT against KRT83,1.15 (active)
15,CAUCUUGAAGUCUUAUUAATT against MYOCD,-0.121 (inactive)
16,CAGGCACAGUUGCCGAUUATT against CD247,-0.522 (inactive)
17,AGGGCACAUUCACCAGUGATT against GCG,-1.18 (active)
18,AGAUUGUCCUCAACUUCAATT against NRP2,0.477 (inactive)
19,GGAGAGAGCUCUCACAUCUTT against PPT1,0.727 (inactive)
20,GGGACUAACAUGUACAACATT against PCDH24,0.345 (inactive)
21,GAAUAAUGCUUAUGCUAGATT against CLIC6,-0.00828 (inactive)
22,GCAUCGCCCUGAUGAGUAATT against ADCY7,-0.0202 (inactive)

row,Sequence,median seed-adjusted z-score
1,CCUACCAUCUUGUCCCUAATT against SLC7A6,-0.0877 (inactive)
2,GACAGUCACUGAGCAUAGATT against PKD1L2,-1.17 (active)
3,CGGUUACGAUAAUGCGUUATT against ENPP5,-0.0499 (inactive)
4,AACUCUUCAGGUGAAGAUATT against SLC8A2,0 (inactive)
5,GCUGUAGCCUUGAUGCCUATT against INMT,0.863 (inactive)
6,CGACAAUGCGGUCAACCUUTT against CD28,-0.993 (inactive)
7,ACGACUGCCUGGUCUUAAATT against ADAP2,-1.1 (active)
8,CCAACAAUUUAGUAGUUAUTT against TBP,-1.25 (active)
9,AGGAGAAUGUGAUCCGAGATT against TXNDC14,-2.39 (active)
10,GGAUGUGCACUCUCAUUGATT against COPA,-0.807 (inactive)
11,CAAGUCCCAUUGAUCCUGATT against HLF,0.0548 (inactive)
12,GCAAUGCGUUCUUUCUAAATT against SIGLEC11,-0.395 (inactive)
13,CAAGAUGCUGGAUAAGGAATT against GYS1,0.874 (inactive)
14,GGCGAAUUCCAUACCGUUATT against NEK2,-0.276 (inactive)
15,GGACAUCCUGUCAUAGAAATT against UTP3,-1.08 (active)
16,GGGUUGGUGUGAUUGGAGUTT against LOC647743,-0.203 (inactive)
17,UCGUGGUUGUUAAUUUGAATT against CSNK1E,-0.796 (inactive)
18,GGACCACGUCAAGACUUGUTT against TRAF2,-0.00463 (inactive)
19,GCCUCGUUCUGAAGACGAUTT against LIPC,0.244 (inactive)
20,GCAUCCGUGGAAAUGGUUATT against ASNS,-1.1 (active)
21,GGAAACGAUUAUUACAACUTT against LRRK2,-0.671 (inactive)
